Bioassay records as filed in PubChem BioAssay.
Only some compounds are listed: those with a hit (about 13% of all), similar ones and a draw of the others.
Pf growth 96h – Primary qHTS for delayed death inhibitors of the malarial parasite plastid, 96 hour incubation. P. falciparum luciferase reporter growth, 96 h. Potency, µM (titrated, usually from 28.7 µM), usual class: inhibitors. 320,000 tested, 6.9% active. AID 504834, 2011
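Compounds incubated with erythrocytes infected by luciferase-expressing P. falciparum (2% hematocrit, 0.05% parasitemia final) for 96 hours, 37 C in 5% CO2. Growth inhibition scored as decreased luciferase luminescence.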
HCMV antiviral – qHTS Assay for inhibitors of the human cytomegalovirus (HCMV) | HFF cells, HCMV-luciferase reporter, 72 h; active compounds read low | activity change, negative = inhibition, % at 57.5 µM | 410,000 tested, 4.5% active; in the data active = activity change below about -60%; inconclusive = no clear call, values can overlap the other calls; inactive = above about -39%
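Steps: HFFs plated, 16 h 37C; compounds added; HCMV-luciferase added to MOI 1 PFU/cell; 72 h 37C; OneGlo reagent, 5 min room temperature; luminescence read, normalized to controls.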
HCV inh – qHTS Assay for Inhibitors of Hepatitis C Virus (HCV); Huh7.5.1 HCVcc-Cre infection, luciferase reporter, 44 h; Potency, µM (titrated, usually from 41.8 µM), hits mostly inhibitors; 340,000 tested, 3.4% active; AID 651820, 2012
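Infectious HCV cell culture screen: compound-treated cells (1,000/well, pre-plated 4 h) are infected with HCVcc-Cre at roughly 0.5 moi and grown 44 h. Infection is quantified by luciferase signal after 15 min substrate incubation at room temperature.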
Pf growth 48h – Primary qHTS for delayed death inhibitors of the malarial parasite plastid, 48 hour incubation; Potency, µM (doses to about 28.7 µM), usual class: inhibitors; AID 504832, 2011; P. falciparum luciferase growth in erythrocytes, 48 h; 310,000 tested, 5.9% active
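Here the parasites carry a stable luciferase gene and grow inside erythrocytes in Albumax-based RPMI medium with compound for one erythrocytic cycle. Activity is scored as loss of luminescent signal.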
Hits are given with their value; 0 = inactive; ? = inconclusive; - = no result shown. Unless noted, calls come from the whole dose curve; as a rule, active = well fitted inhibition curve with a large enough effect; inconclusive = small, poorly fitted or top-dose-only effect, or another doubt; inactive = no such curve, though single readings can be large or run the other way.

SMILES	Pf growth 96h	HCMV antiviral	HCV inh	Pf growth 48h
COc1ccc(S(=O)(=O)N2CCOCC2)cc1N(C)S(=O)(=O)c1ccc(C)cc1	0	?	0	0
COc1ccc(C(CNC(=O)c2ccc(Cl)c(S(=O)(=O)N3CCCC3)c2)N2CCCC2)cc1 (configuration not stated)	7.4µM	0	?	13µM
COc1ccc(OC)c2c1sc(=NC(=O)c1ccco1)n2C	?	0	7.9µM	-
Oc1ccccc1-c1nc(N2CCCC2)c2ccccc2n1	4.15µM	0	?	-
CCOc1ccc(Oc2ccc(C(F)(F)F)cc2NC(=O)C2=COCCO2)cc1	?	0	0	14.7µM
CC(Oc1ccccc1)C(=O)Nc1nnc(C2CCCCC2)s1 (configuration not stated)	0.0029µM	0	0	0
CCOc1ccc(C(c2c(O)nc(SC)[nH]c2=O)c2c(O)nc(SC)[nH]c2=O)cc1	-	0	0	-
CCOc1ccc2oc(C(=O)NC3CCN(Cc4ccccc4)CC3)c(C)c2c1	?	?	?	0
COc1cccc(N(C(=O)Cn2nnc(-c3ccc(C)o3)n2)C(C(=O)NC(C)(C)C)c2cccs2)c1 (configuration not stated)	0	0	0	13µM
Cc1cccc(OC2(c3ccccc3)OC(=O)c3ccccc32)c1C (configuration not stated)	9.3µM	0	-	?
Cc1ccc([N+](=O)[O-])cc1NC(=O)c1cccnc1	10.4µM	0	0	0
CCC(=O)Nc1nc2c(OC)ccc(C)c2s1	0	0	?	0
CCc1ccccc1Nc1nc2ccccc2n2cnnc12	-	0	-	-
CC(C)CN(C(=O)COC(=O)CSc1ccccc1F)c1c(N)n(Cc2ccccc2)c(=O)[nH]c1=O	0	0	0	?
CC1CCCN(C(=O)c2ccc3c(=O)n(C4CCCC4)c(=S)[nH]c3c2)C1 (configuration not stated)	0	-62.4	10µM	?
CCC(=O)NCc1nc2ccccc2n1Cc1ccccc1F	0	-99.4	0	0
Cc1ccc(C(=O)NNC(=O)CCC(=O)Nc2cc(C)on2)cc1	0	0	0	0
O=C(Nc1ccc(CN2CCOCC2)cc1)c1ccc(-c2ccc(Cl)cc2Cl)o1	0	-65	?	2.1µM
COc1ccc(Cl)cc1NC(=O)CN(C)C(=O)c1cc2c(s1)CCCC2	5.2µM	0	?	9.3µM
CCOc1ccc(CCNC(=O)Cn2ccc3cc(S(=O)(=O)N4CCCCC4)ccc32)cc1	-	0	-	-
COc1cccc(NC(=O)CN(C)C(C)C(=O)Nc2ccc(S(=O)(=O)N3CCOCC3)cc2)c1 (configuration not stated)	4.7µM	0	0	5.2µM
OC[C@@H]1CN(Cc2ccc(-c3ccccc3)cc2)C[C@H](n2cnc3c(Nc4ccccc4)ncnc32)O1	-	-65	-	-
COc1ccc2cc(Br)ccc2c1CC(=O)NC1CC(C)(C)NC(C)(C)C1	8.3µM	0	11µM	-
COc1ccc(NC(=O)CSc2nc(-c3ccccc3)nc3c2Cc2c(CO)cnc(C)c2O3)cc1Cl	-	0	-	-
CCN1CCCC1CNC(=O)C1CCN(Cc2nc(-c3cccc(Br)c3)oc2C)CC1 (configuration not stated)	?	-	2.5µM	6.6µM
SMILES	Pf growth 96h	HCMV antiviral	HCV inh	Pf growth 48h
CC1=Nc2cc(C(=O)NC3CCCC3)ccc2Sc2ccc(C)cc21	-	-93	-	-
NC(=O)c1ccccc1NS(=O)(=O)c1ccc2c(c1)OCCO2	0	0	0	-
COc1ccc(Nc2nc(-c3cccs3)cs2)cc1	0.52µM	0	0	0
CCCn1c2ccccc2c2cnn(CC(=O)NCc3ccc(OC)cc3)c(=O)c21	-	0	-	-
COc1ccc2cc(C(c3nnnn3C3CCCCC3)N3CCCCCC3)c3nnnn3c2c1 (configuration not stated)	-	0	0	-
CCCCCCc1cc2cc(C(=O)NC)c(=N)oc2cc1O	0	0	0	?
CC(=O)OCC(=O)Nc1cc(S(=O)(=O)N2CCCCCC2)ccc1Cl	0	0	0	0
